Screening data (PubChem)
HCV inhibitor: HCV inhibition | Huh7.5.1 HCVcc-Cre infection, luciferase reporter, 44 h | Potency, µM (top dose mostly 41.8 µM), usual class: inhibitors | 340,000 tested, 3.4% active; active = well fitted inhibition curve with a large enough effect; inconclusive = small, poorly fitted or top-dose-only effect, or another doubt; inactive = no such curve, though single readings can be large or run the other way
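A cell-based infection assay in which seeded cells (1,000 per well) receive test compound after 4 h, are inoculated with HCVcc-Cre at approximately 0.5 moi, and are incubated 44 h before luminescence detection.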
Shiga inhibitor: inhibitors of Shiga toxin in Vero cells | Vero cells, Shiga toxin protein synthesis inhibition reporter | inhibition, % at 38.7 µM | 290,000 tested, 9.2% active; in the data active = inhibition mostly above about 28%, no sharp cut-off; inactive = mostly below about 43%
LASV entry inh: Lassa virus entry inhibition; 300,000 tested, 1.2% active; Potency, µM (titrated, usually from 37.9 µM), actives largely listed as inhibitors; Lassa virus pseudotype entry inhibition, cell reporter; calls by dose curve; tested in HEK293 cells; note: nearly all actives have a fitted effect of over 50% in size
Marburg entry inh: blocks Marburg virus binding to or entry into cells | Marburg virus pseudotyped entry inhibition, cell reporter | Potency, µM (series often up to 37.8 µM), usual class: inhibitors | 300,000 tested, 1.8% active | AID 540276; calls by dose curve; tested in HEK293 cells
FMDV antiviral: antivirals against foot and mouth disease virus | FMDV antiviral cell-based qHTS | AID 1159524 | Potency, µM (titrated, usually from 57.9 µM), most hits filed as inhibitors | 410,000 tested, 1.2% active; calls by dose curve; tested in HEK293T cells; note: read-out not given here; nearly all actives have a fitted effect of over 45% in size
Cycloheximide cs: counter-screen hit for Shiga toxin inhibitors, cycloheximide; cell reporter, cycloheximide protein synthesis inhibition counterscreen; max response, %; 300,000 tested, 12% active; in the data active = max response mostly above about 13%, no sharp cut-off; inactive = mostly below about 14%; note: read at 38.3 µM for the half of the compounds with a filed dose
Hits are given with their value; – = inactive; ? = inconclusive; · = no result shown; + = active, no number. Only some compounds are listed: those with a hit (about 13% of all), similar ones and a draw of the others.

SMILES | HCV inhibitor | Shiga inhibitor | LASV entry inh | Marburg entry inh | FMDV antiviral | Cycloheximide cs
CCOc1ccccc1NC(=O)Cn1c(=O)n(-c2ccc(C)c(C)c2)c(=O)c2oc3ccccc3c21 | · | · | ? | · | – | ·
O=C(/C=C/c1ccc(Cl)cc1Cl)NC(=S)Nc1ccc(CN2CCOCC2)cc1 | – | – | – | ? | – | –
COc1ccc(NC(=O)Nc2ccccc2F)cc1 | – | – | ? | ? | · | 31.9
O=C(/C=C/c1cccc([N+](=O)[O-])c1)N1CCN(c2ccccn2)CC1 | – | – | · | · | – | –
Cc1ccc(SC[C@H](c2ccccc2)N2CCN(CC(C)C)CCC2=O)cc1 | – | – | · | · | – | –
CCOc1ccc2c(c1)NC(c1cccs1)=NC(c1ccc(F)cc1)=N2 | · | · | – | – | – | ·
COc1ccc(OC)c(C2c3[nH]c4ccccc4c3C[C@H]3C(=O)N(C4CC4)CC(=O)N23)c1 (some centres undefined) | – | – | · | · | – | –
CCc1[nH]nc(C(=O)NC2CCCc3c2cnn3-c2cc(C)cc(C)c2)c1C (centres undefined) | – | 55 | ? | 3.5µM | – | 27
CC(C)c1ccc(C(C(=O)NC2CCCCC2)N(C(=O)c2csnn2)C2CC2)cc1 (centres undefined) | – | – | – | 6.3µM | – | –
Cc1cc2oc(=O)ccc2cc1[N+](=O)[O-] | – | – | · | · | – | –
COc1cc(-c2cc(=O)c3c(O)cc(O)cc3o2)ccc1O | 12.6µM | 39.3 | · | · | – | 37.0
O=C(COc1ccccc1F)NNC(=O)c1cccc(-n2cccc2)c1 | – | – | – | – | – | –
Cc1ccc(S(=O)(=O)CC(=O)N2CCN(c3ccccc3F)CC2)cc1 | – | – | – | – | – | –
Cc1noc(C)c1S(=O)(=O)N1CCCC(C(=O)Nc2ccc(Cl)cn2)C1 (centres undefined) | ? | – | ? | ? | 32µM | –
O=C(COc1ccc(C(=O)c2ccc(F)cc2)cc1)Nc1cccc(S(=O)(=O)N2CCOCC2)c1 | 6.3µM | · | ? | – | 32µM | ·
CSc1nc(N)nc(SCC(=O)C23CC4CC(CC(C4)C2)C3)c1C#N | 10µM | – | – | 20.6µM | ? | –
COc1cc(CO)ccc1Oc1nc2ccccc2n2cnnc12 | – | – | · | · | – | –
Cc1nnc(NC(=O)Cc2cccs2)s1 | – | – | – | – | – | –
CC1Cc2nc(SCC(=O)Nc3ccc(F)cc3)n(C)c(=O)c2S1 (centres undefined) | ? | – | – | – | – | –
Cc1ccc(C)c(NC(=O)CCc2c(C)n(C)c3cc(-c4ccccc4C)nn3c2=O)c1 | · | · | – | · | – | ·
CC1=C/C(=N\NC(=O)c2ccccc2)CC1 | – | + | ? | – | – | 43
NC(=O)c1cccc2c3c([nH]c12)CCCC3 | – | 87 | – | – | – | 36
CCc1cnc2c(c1SCC(=O)c1ccc(OC)cc1)c(=O)n(C)c(=O)n2C | · | · | ? | · | 28µM | ·
CCOC(=O)N1CCC(N2CCCC(C(=O)c3cc(F)ccc3OC)C2)CC1 (centres undefined) | – | – | – | ? | – | –
COC(=O)c1ccc2nc(NC(=O)CN3C(=O)CCC3=O)sc2c1 | – | – | – | – | – | –
SMILES | HCV inhibitor | Shiga inhibitor | LASV entry inh | Marburg entry inh | FMDV antiviral | Cycloheximide cs
O=C(Oc1ccc(/C=N/O)cc1)c1ccccc1 | – | – | – | – | – | 23
O=C(Nc1ccc(S(=O)(=O)NC2=NCCCCC2)cc1)c1ccc(C(F)(F)F)cc1 | ? | – | · | · | ? | –
COC(=O)c1ccc(/C=N\N2CCN(c3ccccc3)CC2)cc1 | – | 118 | · | · | – | 21
O=C(COC(=O)Cn1cnc2ccccc21)Nc1ccc2c(c1)C(=O)c1ccccc1C2=O | ? | 18 | – | ? | – | 67
O=[N+]([O-])c1cc(Cl)ccc1Sc1ccccn1 | – | – | – | – | – | –
Cc1[nH]n(-c2ccc([N+](=O)[O-])cc2)c(=O)c1C=NCCc1c(C)[nH]c2ccccc12 | – | – | – | ? | 25µM | –
Cc1ccc(NC(=O)c2ccc(S(=O)(=O)N3CCOCC3)cc2)cc1 | – | – | ? | – | – | 29.2
O=C(c1cc(-c2ccccc2)on1)N(Cc1cccnc1)C(c1ccccn1)c1nc2ccccc2[nH]1 (centres undefined) | · | · | · | · | – | ·
COc1ccc(-c2noc(-c3ccccc3C(=O)Nc3cccc(OC)c3)n2)cc1 | ? | – | – | ? | – | –
CCOC(=O)Cc1ccc(Nc2nc(NCc3ccccc3)nc3ccsc23)cc1 | · | · | · | · | 28µM | ·
CC(CC(=O)c1cccs1)CC(=O)c1cccs1 | – | + | – | ? | · | 56
Cc1cc(N2CCN(C(=O)Nc3ccccc3C#N)CC2)c2ccccc2n1 | ? | – | · | · | – | –
CN(C)/N=C/c1ccc(N2CCOCC2)cc1 | – | – | – | ? | – | 23
Cc1ccc(-c2nc3ccccc3nc2NN)cc1 | – | 53 | · | · | – | 41
CCOC(=O)c1sc(=NC(=O)c2c(F)cccc2F)n(C)c1C | – | 81 | · | · | – | 39
Cc1ccc(/C=C/C(=O)Nc2ccc(Oc3ccccc3)cc2)o1 | 11.2µM | – | – | ? | – | 25.8
Cc1ccc2nc(-c3ccccc3)oc(=O)c2c1 | – | – | · | · | – | –
Fc1ccc(OCc2cc(-c3ccccc3)no2)cc1 | – | 89.5 | · | · | – | 69.4
O=C(Cn1cnc2ccccc2c1=O)NCc1ccc2c(c1)OCO2 | – | – | – | – | – | –
CC(=O)Nc1ccc2nc(C)n(Cc3ccc(Cl)cc3)c(=O)c2c1 | – | 53.4 | – | – | – | 28.4
O=C(Nc1nc(-c2ccc3ccccc3c2)cs1)c1ccc(N2C(=O)CCC2=O)cc1 | – | – | – | – | ? | –
CC1CC(C)CN(CCCNC(=O)c2cc3c(s2)-c2ccccc2OC3)C1 (centres undefined) | 8.91µM | – | · | · | – | –
CC1(C(=O)NCc2cccs2)Cc2c(-c3cccc(C(F)(F)F)c3)ccnc2O1 (centres undefined) | · | · | · | · | – | ·
O=C(COc1ccc(Br)cc1)N1CCC(c2ccccc2)C1 (centres undefined) | – | – | – | – | – | 23
O=c1c2ccccc2nnn1COc1cccc2ccccc12 | – | 143.2 | · | · | – | 45.4
SMILES | HCV inhibitor | Shiga inhibitor | LASV entry inh | Marburg entry inh | FMDV antiviral | Cycloheximide cs
O=C1c2ccccc2-c2nc3ccccc3cc21 | – | 69 | ? | ? | – | 34
CSc1ccc(CNC(=O)C2(C)CCCN2CC(C)C)cc1 (centres undefined) | · | · | · | · | – | ·
O=C(NCCc1ccccc1)c1cccc(Br)c1 | – | 78.9 | · | · | – | 39.0
Cc1[nH]c2ccccc2c1/C=N/NC(=O)c1cccc([N+](=O)[O-])c1 | – | – | – | – | – | –
C=CCN1CN(S(=O)(=O)c2cccc(Cl)c2)c2nc3ccccc3nc21 | – | – | · | · | – | 19.6
CC/C(=N\NC(=O)c1ccc(N2CCCC2=O)cc1)c1ccccc1 | – | – | · | – | – | –
O=C(N/N=C\c1cccnc1)C1c2ccccc2Oc2ccccc21 | – | – | – | – | – | –
CCN(C(=O)C(=O)c1c[nH]c2ccccc12)c1ccccc1 | – | – | · | · | – | 18
